Reference: PubChem BioAssay AID1159580 (chemical genetic matrix, 2015)
In all, about 5,500 compounds went through this assay and about 2,000 (36%) were called active. Another 18% or so got no clear call; they are omitted. This is one part of the list. A number with no mark means an inactive call. Cut-off read from the data, not from the text of the source: active = normalized growth mostly below about 0.91 (no sharp cut-off); inconclusive = no clear call, values can overlap the other calls; inactive = mostly above about 0.92.

Assay: chemical genetic growth profiling, strain panel (AID 1159580);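 note: tested at 20 µM; growth read once vehicle control cultures reached saturation at 30 °C; 1 = growth at the plate median or of vehicle wells; lower values mean less growth of the strain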
Settings: growth OD

In the case of `CC(Cc1cccc(C(F)(F)F)c1)NCCOC(=O)c1ccccc1` (configuration not stated), the normalized growth (S. cerevisiae deletion strains, locus YJR075W, strain HOC1, hits give low values) was 0.886, the normalized growth (S. cerevisiae deletion strains, locus YKL009W, strain mrt4, hits give low values) was 0.974 and the normalized growth (S. cerevisiae deletion strains, locus YKL068W, hits give low values) was 1.01. For the same compound, the normalized growth (S. cerevisiae deletion strains, locus YKL085W, strain MDH1 (second series), hits give low values) was 0.998, the normalized growth (S. cerevisiae deletion strains, locus YKL085W, strain MDH1, hits give low values) was 0.998 and the normalized growth (S. cerevisiae deletion strains, locus YKL160W, strain elf1, hits give low values) was 0.946. For the same compound, the normalized growth (S. cerevisiae deletion strains, locus YKL190W, strain CNB1, hits give low values) was 0.982, the normalized growth (S. cerevisiae deletion strains, locus YKR001C, strain vps1, hits give low values) was 1.03 and the normalized growth (S. cerevisiae deletion strains, locus YKR026C, strain gcn3, hits give low values) was 0.987. It also gave a normalized growth (S. cerevisiae deletion strains, locus YKR091W, strain srl3, hits give low values) of 1, a normalized growth (S. cerevisiae deletion strains, locus YLL001W, strain dnm1, hits give low values) of 0.935 and a normalized growth (S. cerevisiae deletion strains, locus YLL026W, hits give low values) of 0.933. The normalized growth (S. cerevisiae deletion strains, locus YLL041C, strain sdh2, hits give low values) was 0.993, the normalized growth (S. cerevisiae deletion strains, locus YLR027C, strain aat2, hits give low values) was 0.93 and the normalized growth (S. cerevisiae deletion strains, locus YLR039C, strain RIC1, hits give low values) was 1.02. It also gave a normalized growth (S. cerevisiae deletion strains, locus YLR058C, strain SHM2, hits give low values) of 0.967, a normalized growth (S. cerevisiae deletion strains, locus YLR102C, strain apc9, hits give low values) of 1.02 and a normalized growth (S. cerevisiae deletion strains, locus YLR113W, strain HOG1, hits give low values) of 1. For the same compound, the normalized growth (S. cerevisiae deletion strains, locus YLR221C, strain rsa3, hits give low values) was 0.956, the normalized growth (S. cerevisiae deletion strains, locus YLR258W, strain gsy2, hits give low values) was 0.974 and the normalized growth (S. cerevisiae deletion strains, locus YLR262C, strain YPT6 (second series), hits give low values) was 0.785 (active). The normalized growth (S. cerevisiae deletion strains, locus YLR262C, strain YPT6, hits give low values) was 1.01, the normalized growth (S. cerevisiae deletion strains, locus YLR268W, strain sec22, hits give low values) was 0.992 and the normalized growth (S. cerevisiae deletion strains, locus YLR320W, strain mms22, hits give low values) was 0.913. The normalized growth (S. cerevisiae deletion strains, locus YLR330W, strain CHS5, hits give low values) was 0.991, the normalized growth (S. cerevisiae deletion strains, locus YLR342W, strain FKS1 (second series), hits give low values) was 0.745 (active) and the normalized growth (S. cerevisiae deletion strains, locus YLR342W, strain FKS1, hits give low values) was 0.88 (active). The normalized growth (S. cerevisiae deletion strains, locus YLR357W, strain rsc2, hits give low values) was 0.987, the normalized growth (S. cerevisiae deletion strains, locus YLR370C, strain arc18, hits give low values) was 0.931 and the normalized growth (S. cerevisiae deletion strains, locus YLR371W, strain rom2, hits give low values) was 1.02. It also gave a normalized growth (S. cerevisiae deletion strains, locus YLR384C, strain iki3, hits give low values) of 0.988, a normalized growth (S. cerevisiae deletion strains, locus YLR418C, strain cdc73, hits give low values) of 0.978 and a normalized growth (S. cerevisiae deletion strains, locus YML016C, strain PPZ1, hits give low values) of 0.989. The normalized growth (S. cerevisiae deletion strains, locus YML032C, strain rad52, hits give low values) was 0.941, the normalized growth (S. cerevisiae deletion strains, locus YML120C, strain ndi1, hits give low values) was 0.953 and the normalized growth (S. cerevisiae deletion strains, locus YML124C, strain tub3, hits give low values) was 1.02. It also gave a normalized growth (S. cerevisiae deletion strains, locus YMR058W, strain fet3, hits give low values) of 0.905, a normalized growth (S. cerevisiae deletion strains, locus YMR078C, strain ctf18, hits give low values) of 1.02 and a normalized growth (S. cerevisiae deletion strains, locus YMR125W, strain sto1, hits give low values) of 0.97. The normalized growth (S. cerevisiae deletion strains, locus YMR129W, hits give low values) was 0.985, the normalized growth (S. cerevisiae deletion strains, locus YMR205C, strain PFK2, hits give low values) was 0.961 and the normalized growth (S. cerevisiae deletion strains, locus YMR223W, strain ubp8, hits give low values) was 0.947. The normalized growth (S. cerevisiae deletion strains, locus YMR231W, strain pep5, hits give low values) was 1, the normalized growth (S. cerevisiae deletion strains, locus YMR263W, strain SAP30, hits give low values) was 0.962 and the normalized growth (S. cerevisiae deletion strains, locus YMR307W, strain GAS1, hits give low values) was 0.955. It also gave a normalized growth (S. cerevisiae deletion strains, locus YNL067W, strain RPL9B, hits give low values) of 0.923, a normalized growth (S. cerevisiae deletion strains, locus YNL071W, strain lat1, hits give low values) of 0.996 and a normalized growth (S. cerevisiae deletion strains, locus YNL128W, strain TEP1, hits give low values) of 0.951. For the same compound, the normalized growth (S. cerevisiae deletion strains, locus YNL153C, strain GIM3, hits give low values) was 0.938, the normalized growth (S. cerevisiae deletion strains, locus YNL183C, strain NPR1, hits give low values) was 0.895 and the normalized growth (S. cerevisiae deletion strains, locus YNL209W, strain ssb2, hits give low values) was 0.963. For the same compound, the normalized growth (S. cerevisiae deletion strains, locus YNL233W, strain BNI4, hits give low values) was 0.877, the normalized growth (S. cerevisiae deletion strains, locus YNL248C, strain rpa49, hits give low values) was 0.906 and the normalized growth (S. cerevisiae deletion strains, locus YNL250W, strain rad50, hits give low values) was 1.03. The normalized growth (S. cerevisiae deletion strains, locus YNL271C, strain bni1, hits give low values) was 1.01, the normalized growth (S. cerevisiae deletion strains, locus YNL298W, strain CLA4, hits give low values) was 1.01 and the normalized growth (S. cerevisiae deletion strains, locus YNL307C, strain MCK1, hits give low values) was 0.974. It also gave a normalized growth (S. cerevisiae deletion strains, locus YNL322C, strain KRE1 (second series), hits give low values) of 1.01, a normalized growth (S. cerevisiae deletion strains, locus YNL322C, strain KRE1, hits give low values) of 1.01 and a normalized growth (S. cerevisiae deletion strains, locus YNR049C, strain mso1, hits give low values) of 0.998. The normalized growth (S. cerevisiae deletion strains, locus YNR052C, strain pop2, hits give low values) was 0.921, the normalized growth (S. cerevisiae deletion strains, locus YOL006C, strain TOP1, hits give low values) was 0.605 and the normalized growth (S. cerevisiae deletion strains, locus YOL012C, strain htz1) was 0.888. It also gave a normalized growth (S. cerevisiae deletion strains, locus YOL147C, strain pex11, hits give low values) of 1.01, a normalized growth (S. cerevisiae deletion strains, locus YOR001W, strain rrp6, hits give low values) of 0.92 and a normalized growth (S. cerevisiae deletion strains, locus YOR061W, strain CKA2, hits give low values) of 0.994. It also gave a normalized growth (S. cerevisiae deletion strains, locus YOR069W, strain VPS5, hits give low values) of 0.995, a normalized growth (S. cerevisiae deletion strains, locus YOR070C, strain gyp1, hits give low values) of 0.985 and a normalized growth (S. cerevisiae deletion strains, locus YOR080W, strain dia2, hits give low values) of 0.971. For the same compound, the normalized growth (S. cerevisiae deletion strains, locus YOR083W, strain WHI5, hits give low values) was 0.913, the normalized growth (S. cerevisiae deletion strains, locus YOR106W, strain vam3, hits give low values) was 0.906 and the normalized growth (S. cerevisiae deletion strains, locus YOR136W, strain idh2, hits give low values) was 1.01. It also gave a normalized growth (S. cerevisiae deletion strains, locus YOR144C, strain elg1, hits give low values) of 1.02, a normalized growth (S. cerevisiae deletion strains, locus YOR184W, strain ser1, hits give low values) of 1.01 and a normalized growth (S. cerevisiae deletion strains, locus YOR231W, strain MKK1, hits give low values) of 0.979. The normalized growth (S. cerevisiae deletion strains, locus YOR265W, strain rbl2, hits give low values) was 0.975, the normalized growth (S. cerevisiae deletion strains, locus YOR270C, strain vph1, hits give low values) was 0.72 (active) and the normalized growth (S. cerevisiae deletion strains, locus YOR290C, strain snf2, hits give low values) was 0.975. The normalized growth (S. cerevisiae deletion strains, locus YOR316C, strain cot1, hits give low values) was 1.03, the normalized growth (S. cerevisiae deletion strains, locus YPL051W, strain arl3, hits give low values) was 0.904 (active) and the normalized growth (S. cerevisiae deletion strains, locus YPL055C, strain LGE1, hits give low values) was 0.954. For the same compound, the normalized growth (S. cerevisiae deletion strains, locus YPL078C, strain atp4, hits give low values) was 0.944, the normalized growth (S. cerevisiae deletion strains, locus YPL106C, strain sse1, hits give low values) was 0.975 and the normalized growth (S. cerevisiae deletion strains, locus YPL240C, strain hsp82, hits give low values) was 0.98. It also gave a normalized growth (S. cerevisiae deletion strains, locus YPL241C, strain CIN2, hits give low values) of 0.995, a normalized growth (S. cerevisiae deletion strains, locus YPL256C, strain CLN2, hits give low values) of 0.969 and a normalized growth (S. cerevisiae deletion strains, locus YPR119W, strain clb2, hits give low values) of 1.02. The normalized growth (S. cerevisiae deletion strains, locus YPR141C, strain kar3, hits give low values) was 1.02, the normalized growth (S. cerevisiae deletion strains, locus YPR163C, strain tif3, hits give low values) was 0.928 and the normalized growth (S. cerevisiae deletion strains, locus YPR167C, strain met16, hits give low values) was 1. The normalized growth (S. cerevisiae deletion strains, strain wtn01, hits give low values) was 0.978 and the normalized growth (S. cerevisiae strains, strain wild type, hits give low values) was 0.955.
